Values joined by “and” are separate entries in the source; they are usually repeats but may differ in a detail not shown here. Identical values can stand only once. About 83,000 compounds went through this panel and 20% of them were active in at least one assay; those are over-represented in the sample as a whole.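 Cell lines were cultured in 96-well plates, exposed to a single compound concentration, and assessed for percent growth 48 hours later.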 Active and inactive are the calls of the source. The calls were made as follows: active = growth percent below 10; inactive = the rest.
How the values were obtained:
Experiment in all cases: NCI-60 one-dose screen, 48 h (100 = growth as untreated, 0 = no growth, -100 = all killed)
Details in all cases: 10 µM unless noted
[1] = tested on: SR leukemia
[2] = tested on: RPMI-8226 leukemia
[3] = tested on: OVCAR-8 ovarian
[4] = tested on: OVCAR-5 ovarian
[5] = tested on: OVCAR-4 ovarian
[6] = tested on: SK-OV-3 ovarian
[7] = tested on: IGROV1 ovarian
[8] = tested on: OVCAR-3 ovarian
[9] = tested on: HS 578T breast
[10] = tested on: NCI/ADR-RES ovarian
[11] = tested on: T-47D breast
[12] = tested on: BT-549 breast
[13] = tested on: MDA-MB-435 melanoma
[14] = tested on: SW-620 colon
[15] = tested on: MCF7 breast
[16] = tested on: HCT-116 colon
[17] = tested on: HCC-2998 colon
[18] = tested on: KM12 colon
[19] = tested on: MDA-MB-468 breast

Measured: growth

O=C(Nc1ccc(-c2ccc3c(c2)NC(=O)/C3=C\c2ccc[nH]2)cc1)Nc1cccc(Cl)c1
active: [1] 6.39% | [3] -34.5% | [4] -68.3% | [5] 6.87% | [6] 3.23% | [7] -62.2% | [8] 2.44% | [10] -37.9% | [11] -1.23% | [12] -1.48% | [15] -9.34% | [16] 2.08% | [17] -24.2% | [18] -22.3%
inactive: [2] 18.2% | [9] 21.9% | [13] 10.1% | [14] 13.9%

COC(=O)c1cc(C(C)=O)n2c3ccccc3c3ccccc3c12
inactive: [1] 64.7% | [2] 87.7% | [3] 50.5% | [4] 92.6% | [5] 44.3% | [6] 99.3% | [7] 41.5% | [8] 73.4% | [9] 29.8% | [10] 44.6% | [11] 54.6% | [12] 38.5% | [13] 93% | [14] 89.3% | [15] 59.6% | [16] 50.3% | [17] 91.4% | [18] 86%

NS(=O)(=O)c1cccc(Nc2nc(SCC(=O)c3ccc(F)cc3)nc3ccccc23)c1
inactive: [3] 16.4% | [4] 45.1% | [5] 15.6% | [6] 38.3% | [7] 13.9% | [10] 26.7% | [14] 27.4% | [17] 16%
active: [1] 8.61% | [2] -2.61% | [8] 0.387% | [9] 7.8% | [11] -7.28% | [12] -5.16% | [13] -18% | [15] 2.1% | [16] 5.03% | [18] -1.98%

CCOC(=O)c1ccc(NC(=S)NC(=O)c2cccc(NC(=O)c3ccc(C)cc3)c2)cc1
inactive: [1] 54.5% | [2] 62.4% | [3] 28.9% | [4] 77.3% | [5] 27.8% | [6] 73.5% | [7] 73.6% | [8] 61.4% | [9] 53.4% | [10] 65.9% | [11] 67.9% | [12] 63.3% | [13] 86.1% | [14] 68.2% | [15] 64.2% | [16] 49.1% | [17] 98.4% | [18] 97.5% | [19] 94.1%

O=C(Nc1ccc(S(=O)(=O)N2CCCCC2)cc1)C(Cl)Cl
inactive: [1] 95.7% | [2] 110% | [3] 111% | [4] 127% | [5] 104% | [6] 118% | [7] 135% | [8] 114% | [9] 119% | [10] 114% | [11] 101% | [12] 124% | [13] 109% | [14] 109% | [15] 101% | [16] 105% | [17] 124% | [18] 104% | [19] 118%

O=C(N=Nc1c(O)[nH]c2ccc(Br)cc12)c1ccc2nc(-c3ccc(Cl)cc3)[nH]c2c1
inactive: [1] 15.1% | [2] 58.6% | [4] 10.6% | [6] 24.3% | [10] 92.4% | [18] 22.4%
active: [3] -25.9% | [5] -28% | [7] -49.4% | [8] -4.77% | [9] -1.71% | [11] -30.7% | [12] 7.28% | [13] -62.4% | [14] -37.2% | [15] -22.9% | [16] 8.39% | [17] -66.8% | [19] -87.7%

Cc1ccc(Cl)cc1NC(=O)Nc1nc2ccc([N+](=O)[O-])cc2s1
active: [1] 1.31% | [2] -18.7% | [3] 1.61% | [4] 2.15% | [5] 7.05% | [6] -28.6% | [7] 8.2% | [8] 2.64% | [9] -13.9% | [10] -17.1% | [11] -19.7% | [12] -30.3% | [13] -18.2% | [14] -21.9% | [15] 0.201% | [16] -37.7% | [17] -10.1% | [18] -2.73% | [19] -39.3%

COc1cccc(/C=C/c2nc3ccccc3c(=O)n2CC(=O)Nc2ccccc2)c1
inactive: [1] 90% | [2] 71.3% | [3] 21.9% | [4] 65.9% | [6] 54.2% | [7] 61% | [8] 74.6% | [10] 33% | [11] 36.7% | [12] 43.9% | [13] 70.6% | [14] 51.1% | [15] 41.6% | [16] 35.7% | [17] 89.8% | [18] 94.2% | [19] 83.4%
active: [5] -1.67% | [9] 3.02%

CS(=O)(=O)Nc1cc(-c2ccc3ncnc(N4CCc5cc(F)c(Cl)cc54)c3c2)cnc1Cl
active: [1] -31.9% | [2] -9.06% | [6] -17.5% | [7] -33.7% | [8] -22.6% | [9] -31.8% | [11] -9.78% | [12] -25.2% | [13] 3.42% | [15] 8.15%
inactive: [3] 13.3% | [4] 11.1% | [5] 10.6% | [10] 12.1% | [14] 32.7% | [16] 23.6% | [17] 16.5% | [18] 14.2%

COc1cccc(-c2ccc(/C=N/NC(=O)c3[nH]c4ccc(Br)cc4c3-c3ccccc3)s2)c1
inactive: [5] 31.7% | [6] 22.1% | [9] 17.8% | [11] 52.9% | [14] 20.4%
active: [1] 6.57% | [2] -22.9% | [3] 0.0466% | [4] -5.23% | [7] 8.09% | [8] -40.5% | [10] -50.1% | [12] -26.9% | [13] -51.3% | [15] 1.38% | [16] -27.5% | [17] 5.11% | [18] -14.2% | [19] 7.16%

O=C(CSc1nc2ccccc2c(=O)[nH]1)NNC(=O)c1ccccc1Cl
inactive: [1] 113% | [2] 108% | [3] 100% | [4] 129% | [5] 99.6% | [6] 103% | [7] 128% | [8] 118% | [9] 97.1% | [10] 123% | [11] 92.4% | [12] 160% | [13] 101% | [14] 104% | [15] 93.4% | [16] 109% | [17] 113% | [18] 101%

COc1cc(C2CC(c3cc(OC)c(OC)c(OC)c3)=Nc3c(N)nc(N)nc3N2)ccc1Oc1nc(Nc2ccc(F)cc2)nc(N(C)C)n1 (configuration not stated)
active: [1] -7.88%
inactive: [2] 33.9% | [3] 59% | [4] 105% | [5] 49.2% | [6] 107% | [7] 70.8% | [8] 74.2% | [9] 48.2% | [10] 66.4% | [11] 65.8% | [12] 74.7% | [13] 66.4% | [14] 50.7% | [15] 23.4% | [16] 22.9% | [17] 36.8% | [18] 42.9%

CN1C(=O)C(O)(CC(=O)c2cc3ccccc3oc2=O)c2ccccc21 (configuration not stated)
inactive: [1] 71.3% | [2] 97.6% | [3] 107% | [4] 107% | [5] 99.9% | [6] 94.9% | [7] 97.7% | [8] 90.5% | [9] 99% | [10] 98.7% | [11] 103% | [12] 105% | [13] 110% | [14] 101% | [15] 67.1% | [16] 92.7% | [17] 109% | [18] 96.9%

CC(=O)Nc1cccc(-n2c(COc3ccc(I)cc3)nc3ccccc32)c1
inactive: [1] 56.2% and 104% | [2] 75.8% and 110% | [3] 97.1% and 117% | [4] 103% and 113% | [5] 74.9% and 109% | [6] 96.8% and 111% | [7] 86.1% and 113% | [8] 88.8% and 87.7% | [9] 62.4% and 115% | [10] 76.6% and 111% | [11] 54.6% and 107% | [12] 96.9% and 110% | [13] 97.7% and 108% | [14] 96.6% and 108% | [15] 74.7% and 103% | [16] 80.4% and 104% | [17] 118% and 119% | [18] 94.7% and 98.5% | [19] 78.7% and 111%

COc1ccc(-c2cc(C(=O)N=Nc3c(O)[nH]c4ccc(Cl)cc34)c3ccccc3n2)cc1
active: [7] -18.8% | [14] 7.42%
inactive: [1] 53.1% | [2] 102% | [3] 22.1% | [4] 42.5% | [5] 23.7% | [6] 78.1% | [8] 44.2% | [9] 77.6% | [10] 28.7% | [11] 102% | [12] 107% | [13] 44.4% | [15] 19.2% | [16] 65.6% | [17] 19.3% | [18] 28%

— PubChem BioAssay (NCI)
